Measured values as given in PubChem BioAssay (Tox21).
Results filed as inconclusive are left out. A call without a number means that no potency is given here. The source made the active and inactive calls. Unless noted, calls come from the whole dose curve; as a rule, active = well fitted curve in the direction sought with a large enough effect in the repeat runs; inconclusive = weak or mixed curves; inactive = no such curve, though single readings can be large; an effect the other way counts as inactive or inconclusive.

Assays:
[1] = qHTS assay to identify small molecule antagonists of the glucocorticoid receptor (GR) signaling pathway - cell viability counter screen (AID 720693); settings: GR-bla HeLa viability, CellTiter-Glo luminescence, 18 h, with 5 nM dexamethasone present; series mostly up to 58.5 µM; note: nearly all actives have a fitted effect of over 55% in size; note: potency is the fitted concentration of half-maximal effect
[2] = qHTS assay for identifying genotoxic compounds that show differential cytotoxicity against isogenic chicken DT40 cell lines with known DNA damage response pathways - wild type cell line (AID 743012); settings: DT40 wild type chicken cells viability, CellTiter-Glo, 40 h; series mostly up to 68.4 µM; note: nearly all actives have a fitted effect of over 60% in size; note: potency is the fitted concentration of half-maximal effect
Procedure, shortened: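 Endpoint: CellTiter-Glo luminescence, 30 min RT. Cells: wild type DT40, 300/well. Exposure: compounds in DMSO, 40 h, 37 C/5% CO2, after ~0.5 h pre-incubation.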

[3] = qHTS assay for identifying genotoxic compounds that show differential cytotoxicity against isogenic chicken DT40 cell lines with known DNA damage response pathways - Rev3 mutant cell line (AID 743014); settings: chicken DT40 Rev3-/- viability, CellTiter-Glo, 40 h; series mostly up to 68.4 µM; note: nearly all actives have a fitted effect of over 55% in size; note: potency is the fitted concentration of half-maximal effect
[4] = qHTS assay for identifying genotoxic compounds that show differential cytotoxicity against isogenic chicken DT40 cell lines with known DNA damage response pathways - Rad54/Ku70 mutant cell line (AID 743015); settings: DT40 Rad54/Ku70 mutant viability, CellTiter-Glo, 40 h; series mostly up to 66.8 µM; note: potency is the fitted concentration of half-maximal effect; nearly all actives have a fitted effect of over 60% in size
[5] = qHTS assay to identify small molecule antagonists of the thyroid receptor (TR) signaling pathway - cell viability counter screen (AID 743064); settings: GH3.TRE-Luc viability, CellTiter-Fluor, 24 h; series mostly up to 70.3 µM; note: nearly all actives have a fitted effect of over 50% in size; note: potency is the fitted concentration of half-maximal effect
Procedure, shortened: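 Counter screen for cytotoxicity: compound plus T3 (1 nM final) on GH3.TRE-Luc cells, 23.5 h at 37 °C, then fluorescence viability readout with CellTiter-Fluor.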

[6] = qHTS assay to identify small molecule antagonists of the androgen receptor (AR) signaling pathway - cell viability counter screen (AID 743033; note: nearly all actives have a fitted effect of over 45% in size; note: potency is the fitted concentration of half-maximal effect); settings: AR-bla HEK293 viability, CellTiter-Glo luminescence, 16 h; series mostly up to 58.5 µM
[7] = target: Androgen receptor (Homo sapiens) (UniProt P10275); test: qHTS assay to identify small molecule antagonists of the androgen receptor (AR) signaling pathway (AID 743035; active = well fitted inhibition curve with a large enough effect in the signal ratio in the repeat runs, not every such curve was filed as active; the % refers to the signal ratio); settings: HEK293 AR-UAS-bla, R1881-stimulated, beta-lactamase FRET, 16 h; series mostly up to 58.5 µM
Sequence of Androgen receptor (Homo sapiens) (P10275 whole entry, looked up): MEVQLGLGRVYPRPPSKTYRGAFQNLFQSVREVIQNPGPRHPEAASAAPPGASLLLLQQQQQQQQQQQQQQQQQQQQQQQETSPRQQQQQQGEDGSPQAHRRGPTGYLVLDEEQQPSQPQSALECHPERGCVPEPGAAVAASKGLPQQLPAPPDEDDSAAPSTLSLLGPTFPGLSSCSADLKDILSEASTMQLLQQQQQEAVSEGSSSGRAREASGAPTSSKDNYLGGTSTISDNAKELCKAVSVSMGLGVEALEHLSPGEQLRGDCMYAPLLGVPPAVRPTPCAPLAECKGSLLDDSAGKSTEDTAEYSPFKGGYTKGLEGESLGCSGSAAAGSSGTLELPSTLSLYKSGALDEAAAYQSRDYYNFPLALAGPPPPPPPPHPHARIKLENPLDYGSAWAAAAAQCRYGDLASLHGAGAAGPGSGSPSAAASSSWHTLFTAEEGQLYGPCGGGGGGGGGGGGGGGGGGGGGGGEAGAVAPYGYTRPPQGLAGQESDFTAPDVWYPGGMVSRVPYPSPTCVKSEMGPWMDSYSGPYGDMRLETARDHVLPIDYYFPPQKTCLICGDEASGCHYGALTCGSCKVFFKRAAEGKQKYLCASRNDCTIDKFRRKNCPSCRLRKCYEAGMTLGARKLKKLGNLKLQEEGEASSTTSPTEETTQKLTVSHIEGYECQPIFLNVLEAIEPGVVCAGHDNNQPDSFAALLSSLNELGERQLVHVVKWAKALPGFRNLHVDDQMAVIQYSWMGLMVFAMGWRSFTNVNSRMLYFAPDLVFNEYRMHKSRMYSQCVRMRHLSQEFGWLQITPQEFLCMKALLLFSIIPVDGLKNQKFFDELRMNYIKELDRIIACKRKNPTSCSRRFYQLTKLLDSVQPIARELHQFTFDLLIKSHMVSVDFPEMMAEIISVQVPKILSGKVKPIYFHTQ
Procedure, shortened: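 R1881 agonist challenge of a HEK293 UAS-beta-lactamase AR reporter line in the presence of compound (16 h, 37C); signal taken as FRET fluorescence after 2 h with LiveBLAzer B/G substrate at room temperature.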

[8] = target: Androgen receptor (Homo sapiens) (UniProt P10275); test: qHTS assay to identify small molecule agonists of the androgen receptor (AR) signaling pathway using the MDA cell line (AID 743040; note: nearly all actives have a fitted effect of over 20% in size); settings: MDA-kb2 AR-luc cells, MMTV luciferase, 16 h; series mostly up to 70.3 µM
Procedure, shortened: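 Luciferase agonist assay: 16 h compound exposure at 37C without CO2 in MDA-kb2 AR-luc cells, whose MMTV promoter responds to both AR and GR. Luminescence measured after 30 min room-temperature incubation with ONE-Glo.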

[9] = qHTS assay to identify small molecule antagonists of the androgen receptor (AR) signaling pathway using the MDA cell line - cell viability counter screen (AID 743041; note: nearly all actives have a fitted effect of over 45% in size); settings: MDA-kb2 viability, CellTiter-Fluor, 16 h, cells co-treated with R1881 androgen agonist; series mostly up to 70.3 µM
Procedure, shortened: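 Viability read by CellTiter-Fluor fluorescence in the same wells as the antagonist screen, added after 15.5 h of a 16 h, 37C exposure. Human breast carcinoma MDA-kb2 AR-luc cells, compounds co-dosed with agonist R1881.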

Structure (SMILES) | Potency [1] | Potency [2] | Potency [3] | Potency [4] | Potency [5] | Potency [6] | Potency [7] | Potency [8] | Potency [9]
O=C(Nc1ccccc1)Nc1cnns1 | inactive | 54.4 µM (active) | 54.4 µM (active) | 30.6 µM (active) | inactive | – | – | – | –
CCCCC(CC)COP(=O)(Oc1ccccc1)Oc1ccccc1 (centres undefined) | inactive | inactive | 48.6 µM (active) | – | – | inactive | inactive | inactive | inactive
CCC(C)(NC(=O)c1cc(Cl)c(C)c(Cl)c1)C(=O)CCl (centres undefined) | 43.9 µM (active) | 6.9 µM (active) | 12.3 µM (active) | 9.75 µM (active) | 15.4 µM (active) | 24.7 µM (active) | – | – | –
CC1(C)[C@H](C=C(Cl)Cl)[C@@H]1C(=O)O[C@@H](C#N)c1cccc(Oc2ccccc2)c1 | inactive | inactive | inactive | – | inactive | inactive | – | – | inactive
